For 10 compounds, growth inhibition results are on record in PubChem BioAssay (NCI).

The panel holds about 79,000 compounds, 15% with a hit somewhere; the sample as a whole holds those more often. Unmarked numbers belong to inactive results. Calls of active or inactive are those of the source. Rule as the data show it: active = growth inhibition above about 70%; inactive = the rest.

Assay [1] is described as follows: NCI Yeast Anticancer Drug Screen. Data for the rad50 strain (AID 155).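 Also: 0% = growth of vehicle-only cultures of the same strain.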 Conditions: S. cerevisiae rad50 strain growth inhibition, active compounds read high. In a few lines:
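Vehicle-treated cultures provide the reference for the growth inhibition reported for compound-exposed, repair-deficient yeast.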

The nature of assay [2]: NCI Yeast Anticancer Drug Screen. Data for the mec2-1 strain (AID 157). The following applies: S. cerevisiae mec2-1 strain, active compounds read high. The method in brief:
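Vehicle-treated cultures served as reference for growth inhibition of compound-exposed mec2-1 yeast.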

Assay [3] in a line: NCI Yeast Anticancer Drug Screen. Data for the sgs1 mgt1 strain (AID 161).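 Also: 0% = growth of cultures given vehicle only.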 The following applies: S. cerevisiae sgs1 mgt1 strain, active compounds read high. The method in brief: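 Inhibition of yeast growth, normalised to vehicle-treated controls, is reported for a strain bearing genetic alterations in DNA damage repair.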
Assay [4] is described as follows: NCI Yeast Anticancer Drug Screen. Data for the cln2 rad14 strain (AID 165).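 Also: 0% = growth equal to vehicle treated cultures.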 The following applies: S. cerevisiae cln2 rad14 strain, active compounds read high. In a few lines: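 Each compound was tested on cln2 rad14 yeast. Inhibition of growth was calculated against vehicle-exposed controls.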
The nature of assay [5]: NCI Yeast Anticancer Drug Screen. Data for the bub3 strain (AID 167). The following applies: S. cerevisiae bub3 mutant strain, active compounds read high. The method in brief:
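Mutant yeast screening strain plus compound; vehicle-treated cultures serve as the 0% inhibition reference.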

Assay [6] is described as follows: NCI Yeast Anticancer Drug Screen. Data for the mlh1 rad18 strain (AID 175). The following applies: S. cerevisiae mlh1 rad18 strain growth inhibition, active compounds read high. In a few lines: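 Vehicle-treated cultures served as the reference for growth inhibition in a yeast strain carrying DNA damage repair alterations exposed to each compound.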
Setting [7] is: at 5.0 µM (retest, dose inferred, filed as 0.5).
Where [8] appears, read: at 50.0 µM (retest, dose inferred, filed as 5.0).

Regarding `COC(=O)C12CCC(=O)C(C)=C1CCC(OC)(OC)C2` (stereo not given), the growth inhibition in assay [1] (setting [7]) is -5%; in assay [1] (setting [8]), 4%; in assay [1] (at 50.0 µM), 95.2% (active); in assay [2] (setting [7]) it was -10%; in assay [2] (setting [8]), 6%; in assay [2] (at 50.0 µM), 16.9%. Also, the growth inhibition was 7% in assay [3] (setting [7]); 17% in assay [3] (setting [8]); 66.5% in assay [3] (at 50.0 µM); -2% in assay [4] (setting [7]); -7% in assay [4] (setting [8]); -1% in assay [4] (at 50.0 µM). Moreover, the growth inhibition in assay [5] (setting [7]) is -2%; in assay [5] (setting [8]) it was -3%; in assay [5] (at 50.0 µM) it was 61.8%; in assay [6] (setting [7]) it was 10%; in assay [6] (setting [8]), 11%; in assay [6] (at 50.0 µM), 82.3% (active).

Turning to `CCN(CC)C(=S)N/N=C/c1cc([N+](=O)[O-])ccc1O`, the growth inhibition is -21% in assay [1] (setting [7]); 63% in assay [1] (setting [8]); 37% in assay [1] (at 50.0 µM); 15% in assay [2] (setting [7]); 88% (active) in assay [2] (setting [8]); 79.8% (active) in assay [2] (at 50.0 µM). Further, the growth inhibition was 36% in assay [3] (setting [7]); 87% (active) in assay [3] (setting [8]); 54.4% in assay [3] (at 50.0 µM); -3% in assay [4] (setting [7]); 66% in assay [4] (setting [8]); 59% in assay [4] (at 50.0 µM). Besides, the growth inhibition in assay [5] (setting [7]) was 16%; in assay [5] (setting [8]) it was 76% (active); in assay [5] (at 50.0 µM), 56.5%; in assay [6] (setting [7]), 12%; in assay [6] (setting [8]), 80% (active); in assay [6] (at 50.0 µM), 14.8%.

With `CCCCCCCCCCCC1=NCCN1CCNCCCC`, the growth inhibition in assay [1] (setting [7]) was 6%; in assay [1] (setting [8]), 75% (active); in assay [1] (at 50.0 µM), 36.6%; in assay [2] (setting [7]), 5%; in assay [2] (setting [8]) it was 90% (active); in assay [2] (at 50.0 µM) it was 98.7% (active). Also, the growth inhibition is 6% in assay [3] (setting [7]); 96% (active) in assay [3] (setting [8]); 44.2% in assay [3] (at 50.0 µM); 9% in assay [4] (setting [7]); 66% in assay [4] (setting [8]); 97.3% (active) in assay [4] (at 50.0 µM). Besides, the growth inhibition in assay [5] (setting [7]) was 4%; in assay [5] (setting [8]) it was 79% (active); in assay [5] (at 50.0 µM) it was 98.4% (active); in assay [6] (setting [7]), 11%; in assay [6] (setting [8]) it was 92% (active); in assay [6] (at 50.0 µM), 98.8% (active).

`O=C1CCC/C(c2ccccc2)=N\N=C/1c1ccccc1`: the growth inhibition in assay [1] (setting [7]) was 7%; in assay [1] (setting [8]) it was 12%; in assay [1] (at 50.0 µM), 54.8%; in assay [2] (setting [7]), 10%; in assay [2] (setting [8]) it was 16%; in assay [2] (at 50.0 µM), -6.6%. The growth inhibition in assay [3] (setting [7]) was 10%; in assay [3] (setting [8]), 34%; in assay [3] (at 50.0 µM) it was 21.6%; in assay [4] (setting [7]) it was 8%; in assay [4] (setting [8]), 12%; in assay [4] (at 50.0 µM), -5.1%. Besides, the growth inhibition is 11% in assay [5] (setting [7]); 33% in assay [5] (setting [8]); 24.3% in assay [5] (at 50.0 µM); 4% in assay [6] (setting [7]); 18% in assay [6] (setting [8]); 23.6% in assay [6] (at 50.0 µM).

On to `Nc1nc(N)c2nc(CNc3ccc(C(=O)NC(CCC(=O)O)C(=O)O)cc3)cnc2n1` (stereo not given), for which the growth inhibition in assay [1] (setting [7]) is -4%; in assay [1] (setting [8]), 30%; in assay [1] (at 50.0 µM), 64.8%; in assay [2] (setting [7]) it was -3%; in assay [2] (setting [8]), 91% (active); in assay [2] (at 50.0 µM), 97.8% (active). In addition, the growth inhibition is -2% in assay [3] (setting [7]); -19% in assay [3] (setting [8]); 34.5% in assay [3] (at 50.0 µM); 5% in assay [4] (setting [7]); -47% in assay [4] (setting [8]); -48.9% in assay [4] (at 50.0 µM). The growth inhibition in assay [5] (setting [7]) was 0%; in assay [5] (setting [8]) it was -47%; in assay [5] (at 50.0 µM), 74.8% (active); in assay [6] (setting [7]) it was -1%; in assay [6] (setting [8]), -19%; in assay [6] (at 50.0 µM) it was 83.5% (active).

Regarding `Cc1c(CC=C(c2ccccc2)c2ccccc2)cccc1C[N+](C)(C)C`, the growth inhibition in assay [1] (setting [7]) is 95% (active); in assay [1] (setting [8]), 73% (active); in assay [1] (at 50.0 µM) it was 90.7% (active); in assay [2] (setting [7]), 78% (active); in assay [2] (setting [8]), 34%; in assay [2] (at 50.0 µM), 62.8%. The growth inhibition in assay [3] (setting [7]) was 99% (active); in assay [3] (setting [8]), 98% (active); in assay [3] (at 50.0 µM), 99% (active); in assay [4] (setting [7]), 2%; in assay [4] (setting [8]), 61%; in assay [4] (at 50.0 µM), 48.1%. In addition, the growth inhibition in assay [5] (setting [7]) was 25%; in assay [5] (setting [8]), 72% (active); in assay [5] (at 50.0 µM), 80.2% (active); in assay [6] (setting [7]) it was 95% (active); in assay [6] (setting [8]), 98% (active); in assay [6] (at 50.0 µM), 98.2% (active).

For `O=C(C(=O)c1ccncc1)c1ccccc1`, the growth inhibition in assay [1] (setting [7]) is -148%; in assay [1] (setting [8]) it was -127%; in assay [1] (at 50.0 µM), 7.6%; in assay [2] (setting [7]), -52%; in assay [2] (setting [8]), -55%; in assay [2] (at 50.0 µM), 23.1%. The growth inhibition in assay [3] (setting [7]) is -58%; in assay [3] (setting [8]), -63%; in assay [3] (at 50.0 µM), -5.6%; in assay [4] (setting [7]), -59%; in assay [4] (setting [8]) it was -59%; in assay [4] (at 50.0 µM), 34%. In addition, the growth inhibition in assay [5] (setting [7]) was -64%; in assay [5] (setting [8]) it was -83%; in assay [5] (at 50.0 µM), -12.2%; in assay [6] (setting [7]), -117%; in assay [6] (setting [8]), -114%; in assay [6] (at 50.0 µM), -14.6%.

As to `c1ccc(N=C2c3ccsc3C(=Nc3ccccc3)c3ccsc32)cc1`, the growth inhibition in assay [1] (setting [7]) is 25%; in assay [1] (setting [8]) it was 98% (active); in assay [1] (at 50.0 µM) it was 80% (active); in assay [2] (setting [7]) it was 22%; in assay [2] (setting [8]), 98% (active); in assay [2] (at 50.0 µM) it was 75.5% (active). The growth inhibition in assay [3] (setting [7]) is 21%; in assay [3] (setting [8]), 93% (active); in assay [3] (at 50.0 µM), 81.7% (active); in assay [4] (setting [7]), 5%; in assay [4] (setting [8]) it was 53%; in assay [4] (at 50.0 µM) it was 84.5% (active). In addition, the growth inhibition in assay [5] (setting [7]) is 51%; in assay [5] (setting [8]) it was 97% (active); in assay [5] (at 50.0 µM), 81.6% (active); in assay [6] (setting [7]) it was 29%; in assay [6] (setting [8]), 97% (active); in assay [6] (at 50.0 µM), 85.6% (active).

For the compound `Nc1c(-c2c(Cl)cccc2Cl)[n+]([O-])c2ccccc2[n+]1[O-]`, the growth inhibition is 26% in assay [1] (setting [7]); 99% (active) in assay [1] (setting [8]); 75% (active) in assay [1] (at 50.0 µM); 29% in assay [2] (setting [7]); 99% (active) in assay [2] (setting [8]); 38.9% in assay [2] (at 50.0 µM). In addition, the growth inhibition in assay [3] (setting [7]) was 44%; in assay [3] (setting [8]), 100% (active); in assay [3] (at 50.0 µM), 74.7% (active); in assay [4] (setting [7]), 28%; in assay [4] (setting [8]), 99% (active); in assay [4] (at 50.0 µM), 69.3%. Also, the growth inhibition was 45% in assay [5] (setting [7]); 99% (active) in assay [5] (setting [8]); 66.8% in assay [5] (at 50.0 µM); 72% (active) in assay [6] (setting [7]); 99% (active) in assay [6] (setting [8]); 88.8% (active) in assay [6] (at 50.0 µM).

On to `O=C1C2(Cl)C(Cl)=C(Cl)C1(Cl)C1(Cl)C(Cl)=C(Cl)C(=O)C21Cl` (stereo not given), for which the growth inhibition in assay [1] (setting [7]) was 55%; in assay [1] (setting [8]), 88% (active); in assay [1] (at 50.0 µM), 98.2% (active); in assay [2] (setting [7]), 45%; in assay [2] (setting [8]) it was 92% (active); in assay [2] (at 50.0 µM), 54.2%. For the same compound, the growth inhibition is 45% in assay [3] (setting [7]); 92% (active) in assay [3] (setting [8]); 39.8% in assay [3] (at 50.0 µM); 19% in assay [4] (setting [7]); 89% (active) in assay [4] (setting [8]); 76.4% (active) in assay [4] (at 50.0 µM). The growth inhibition in assay [5] (setting [7]) is 21%; in assay [5] (setting [8]), 92% (active); in assay [5] (at 50.0 µM) it was 28.4%; in assay [6] (setting [7]), 66%; in assay [6] (setting [8]) it was 90% (active); in assay [6] (at 50.0 µM), 61.2%.
